We go through 62 compounds from PubChem BioAssay AID720540 (National Center for Advancing Translational Sciences (NCATS), 2013).

About 460 (35%) of roughly 1,300 compounds were called active. About 39% were inconclusive and are not listed. The call rests on the fitted dose curve; in most records, active means well fitted inhibition curve with a large enough effect; inconclusive means small, poorly fitted or top-dose-only effect; inactive means flat fitted curve, though single readings scatter. Some of the results follow.
Potency means the concentration at half of the fitted maximal effect.

Protein phosphatase EYA2 (Homo sapiens), sequence (O00167 whole entry, looked up): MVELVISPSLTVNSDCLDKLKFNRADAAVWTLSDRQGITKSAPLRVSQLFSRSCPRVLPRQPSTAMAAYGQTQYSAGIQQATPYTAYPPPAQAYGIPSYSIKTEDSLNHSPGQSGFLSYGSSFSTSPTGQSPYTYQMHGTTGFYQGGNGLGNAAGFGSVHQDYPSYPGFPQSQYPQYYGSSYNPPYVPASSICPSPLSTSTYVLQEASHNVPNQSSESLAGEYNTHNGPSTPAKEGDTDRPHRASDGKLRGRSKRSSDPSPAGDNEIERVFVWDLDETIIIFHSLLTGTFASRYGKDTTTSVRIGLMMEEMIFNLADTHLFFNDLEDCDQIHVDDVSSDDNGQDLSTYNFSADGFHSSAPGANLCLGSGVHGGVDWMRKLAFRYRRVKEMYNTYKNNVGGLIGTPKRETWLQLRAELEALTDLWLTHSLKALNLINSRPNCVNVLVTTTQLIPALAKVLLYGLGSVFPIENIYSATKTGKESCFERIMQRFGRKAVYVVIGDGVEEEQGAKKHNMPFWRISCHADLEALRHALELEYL

This experiment concerns the target Protein phosphatase EYA2 (Homo sapiens) (UniProt O00167). The experiment in a line: qHTS for Inhibitors of the Phosphatase Activity of Eya2: Confirmatory Assay for Cherry-picked Compounds. Further: nearly all actives have a fitted effect of over 65% in size. The settings on record: purified EYA2 phosphatase activity, qHTS confirmation; series mostly up to 46.1 µM. In short, it runs like this:
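Eya2 (0.2 uM working solution) preincubated 10 min at room temperature with compound in pH 7.5 HEPES buffer with MgCl2, BSA, DTT. OMFP added (50 uM working solution), 10 min more; fluorescence 485/525 nm, normalized to EGTA and DMSO.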
As to `CNc1cccc2c1C(=O)c1ccccc1C2=O`, the Potency was 1.69 µM (active). As to `Oc1[nH]c2ccccc2c1N=Nc1nc2ccccc2s1`, the Potency entry was “inactive”. As for `COc1ccc(N2CCN(Cc3ccc(Br)s3)CC2)cc1`, the figure is 10.7 µM (active). As for `O=C(O)c1cccc(Nc2nc(-c3ccccc3)nc3ccccc23)c1`, the figure is 9.53 µM (active).

In the case of `O=c1[nH]c(=O)n(C2C[C@H](O)[C@@H](CO)O2)cc1C(F)(F)F` (some centres not stated), the Potency result was “inactive”. As for `CSc1nc(NCCOCCO)c2sc3nc(-c4ccco4)c4c(c3c2n1)CCC4`, the figure is 7.57 µM (active). The same measure for `O=C(CN1C(=O)c2ccccc2C1=O)Nc1nc(-c2cccc([N+](=O)[O-])c2)cs1`: “inactive”. `COc1cc2c(cc1OC)-c1cc(Nc3ccc(F)cc3)nc(=O)n1CC2`: the Potency is 2.39 µM (active). The same measure for `CC1C=CCC2C(=O)N(c3ccc(OC(=O)c4cccs4)cc3)C(=O)C12` (configuration not stated): 3.38 µM (active); for `CCc1nc2ccc(C(=O)NCCCN(C)C)cn2c1N(C)Cc1ccc(OC)cc1`: “inactive”; for `CCOc1ccc(NC(=O)c2sccc2-n2cccc2)cc1`: “inactive”. Regarding `NC(=O)[C@@H]1CC2(CC(c3cccc(NC(=O)COc4ccc(Cl)cc4)c3)=NO2)CN1C(=O)COc1ccc(Cl)cc1` (some centres not stated), the Potency result is “inactive”. As for `CC(C)c1cccc(-c2ccc3c(c2)S(=O)(=O)c2cccc(C(=O)O)c2C3=O)c1`, the figure is 21.3 µM (active). The same measure for `OC(COc1ccc2cc(Br)ccc2c1)Cn1ccnc1` (configuration not stated): “inactive”; for `Cc1cnc2c(C)cccc2c1/C=C/c1ccc(N(C)C)cc1`: 6.01 µM (active). The same measure for `O=C(CNC(=O)c1[nH]cnc1C(=O)N[C@@H](Cc1ccccc1)C(=O)OCc1ccccc1)OCc1ccccc1`: “inactive”; for `COc1cc(OC)c(OC)cc1/C=C1\C=Cc2ccccc21`: 8.49 µM (active); for `O=C(Nc1cccc(-c2nnc(-c3ccco3)o2)c1)c1ccccc1`: “inactive”.

As to `O=C(Cn1ccc(=O)[nH]c1=O)Nc1nccs1`, the Potency result is “inactive”. The same measure for `O=C(Nc1ccc(S(=O)(=O)Nc2cnc3ccccc3n2)cc1)c1ccc(Cl)c([N+](=O)[O-])c1`: 16.9 µM (active); for `Cc1ccc(-c2nc3ccccc3s2)cc1NC(=S)NC(=O)/C=C/c1ccco1`: “inactive”.

For `O=C(Nc1cc([N+](=O)[O-])ccc1O)c1cccc(C(=O)Nc2cc([N+](=O)[O-])ccc2O)c1`, the Potency was 3.79 µM (active). In the case of `Cc1ccc(C(=O)Oc2ccc3ccc(=O)oc3c2)cc1`, the Potency is 1.9 µM (active).

For `CC1CCC2C(=O)N(c3ccc(C(=O)Oc4cccc5cccnc45)cc3)C(=O)C2C1` (configuration not stated), the Potency was 8.49 µM (active). As for `CN(C)c1ccc(C=C2C=Cc3ccccc32)cc1`, the figure is 3.79 µM (active); as for `O=C(O)C1=C[C@@H](c2csc3ccccc23)C[C@@H](OCc2ccc(CO)cc2)O1`, “inactive”. The same measure for `Cc1cc(C(=O)COC(=O)c2ccc(O)cc2)c(C)n1CCc1ccc(F)cc1`: “inactive”; for `Cc1cc(NC(=O)c2cccs2)cc(-c2nc3ncccc3o2)c1O`: “inactive”. Consider `Cc1ccc(C)c2c(/C=C/c3ccc(N(C)C)cc3)ccnc12`, for which the Potency was 5.36 µM (active). The same measure for `O=C(OCC(=O)c1ccc(Cl)cc1Cl)c1ccccn1`: 19 µM (active). As for `CC1CCCCC1Nc1nc2ccc(Cl)cc2n2cnnc12` (configuration not stated), the entry is “inactive”; as for `CCOC(=O)c1ccc(NC(=O)c2nc[nH]c2C(=O)N[C@@H](Cc2ccccc2)C(=O)OC(C)(C)C)cc1`, “inactive”. As for `O=C1/C(=C/c2ccco2)SC(=S)N1c1cccnc1`, the figure is 12 µM (active); as for `CN(C)c1ccc(/C=C2\C=Cc3ccccc32)cc1`, 6.01 µM (active); as for `CCOC(=O)c1nn2c(C(F)(F)F)cc(-c3ccc(OC)cc3)nc2c1Br`, 12 µM (active).

`COc1cc(N(C)C)ccc1/C=C1\C=Cc2ccccc21`: the Potency was 7.57 µM (active). `COC(=O)c1ccccc1NC(=S)NC(=O)c1ccc(C)cc1`: the Potency was 13.5 µM (active). As for `COC(=O)c1ccccc1NC1=C/C(=N\S(=O)(=O)c2cccs2)c2ccccc2C1=O`, the figure is 1.69 µM (active); as for `C[C@@H](NC(=O)c1nc[nH]c1C(=O)N[C@@H](Cc1ccccc1)C(=O)OC(C)(C)C)c1ccccc1`, “inactive”; as for `Cc1c(C(=O)O)cccc1-c1ccc(/C=C2\SC(=O)NC2=O)o1`, “inactive”.

For the compound `CN(C)c1ccc(-c2ccnc3c2CC(C)(C(=O)NCCC(F)(F)F)O3)cc1` (configuration not stated), the Potency entry is “inactive”. Consider `CC(=O)Nc1ccc(S(=O)(=O)O)c2cc(S(=O)(=O)O)c(N=Nc3ccc(N=Nc4ccc(S(=O)(=O)O)cc4)c4ccc(S(=O)(=O)O)cc34)c(O)c12`, for which the Potency was 1.51 µM (active). The same measure for `O=C(c1ccc2c(=O)n3c(nc2c1)CCCCC3)N1CCN(c2cccc(Cl)c2)CC1`: 16.9 µM (active); for `Cc1ccc(-c2csc(N3CCN(CCCn4c(C(F)(F)F)nc5ccccc54)CC3)n2)cc1`: “inactive”. The same measure for `CCN1CCN(c2ncnc3scc(-c4ccc(C)cc4)c23)CC1`: “inactive”. As for `COc1ccc2cc(C(=O)N3CCN(c4ccc(F)cc4)CC3)[nH]c2c1`, the Potency entry is “inactive”. In the case of `COc1ccc(CN(CCN(C)C)c2ccccn2)cc1`, the Potency result is “inactive”. As for `COc1ccc(/C=C/C(=O)Nc2ccc3nc4n(c(=O)c3c2)CCCC4)cc1`, the entry is “inactive”; as for `O=[N+]([O-])c1ccccc1/C=C\C=N\N1CCN(c2ccccc2)CC1`, 9.53 µM (active); as for `Oc1ccc(-c2nc3c4c(ncn3n2)-c2ccccc2CC42CCCC2)cc1`, “inactive”. Turning to `CCN(Cc1cccc(S(=O)(=O)O)c1)c1ccc(C(=C2C=CC(=[N+](CC)Cc3cccc(S(=O)(=O)O)c3)C=C2)c2ccc(O)cc2S(=O)(=O)O)cc1`, the Potency is 6.01 µM (active).

On to `O=C(NCc1ccc2c3c(cccc13)C(=O)N2)c1cccs1`, for which the Potency entry was “inactive”. The same measure for `CCc1ccc(NC(=O)COC(=O)c2ccccc2OCC(=O)N(C)C)cc1`: “inactive”; for `O=C(CSc1ccc2nnc(-c3ccccn3)n2n1)Nc1ccccc1C(F)(F)F`: 19 µM (active). As for `OCCN(Cc1cccnc1)Cc1ccccn1`, the figure is 5.36 µM (active). The same measure for `CCC(=O)Nc1ccc(-c2nnc(SCc3ccccc3)n2C)cc1`: “inactive”.

Consider `Cc1cc(OC(=O)c2ccc(Cl)cc2)cc(=O)n1C`, for which the Potency was 2.39 µM (active). Consider `COc1ccc(OC)c(Nc2nc(-c3sc(N)nc3C)cs2)c1`, for which the Potency was 8.49 µM (active). Consider `Cc1c(CC(=O)NCC(=O)O)c(=O)oc2cc3occ(-c4ccccc4)c3cc12`, for which the Potency was 16.9 µM (active).

For the compound `COc1cc(C=NO)nc(-c2ccccn2)c1`, the Potency is 1.2 µM (active). For `COc1ccc(CC(CC(=O)O)C(=O)Nc2ccc(Cl)c(Cl)c2)cc1` (configuration not stated), the Potency result is “inactive”. As to `Cc1n[nH]c(=S)n(NC(=O)CC(=O)Nn2c(=S)[nH]nc(C)c2=O)c1=O`, the Potency was 1.51 µM (active).
